# Source: the supplement of paper PMC8728848
# Only a selection was taken, and the strongest signals are over-represented in it overall.
# Assays:
# Assay in all cases: glycan array binding signal (z-score within array); higher = stronger binding
# Conditions in all cases: glycan notation: IUPAC condensed, linker removed; mutation: E227G
# [1] = target: Fuc(a1-2)Gal(b1-3)GalNAc(a1-3)[Fuc(a1-2)]Gal(b1-4)Glc
# Outline: (§1)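 Glycan array data were curated from 3228 arrays in the Consortium for Functional Glycomics database and kept only where the protein sequence was available. Glycan names were converted to IUPAC-condensed notation, and columns mapping to the same glycan were averaged. The binding signal is a within-array Z-score, averaged across arrays of the same protein sequence at different concentrations or buffers and across linkers. Negative Z-scores can be read as non-binding.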
# [2] = target: Fuc(a1-2)Gal(b1-3)GlcNAc(b1-3)[Gal(b1-4)GlcNAc(b1-6)]Gal(b1-4)Glc
# Outline: as §1
# [3] = target: Fuc(a1-2)Gal(b1-3)[Fuc(a1-4)]GlcNAc(b1-2)Man(a1-3)[Fuc(a1-2)Gal(b1-3)[Fuc(a1-4)]GlcNAc(b1-2)Man(a1-3)]Man(b1-4)GlcNAc(b1-4)GlcNAc
# Outline: as §1
# [4] = target: Fuc(a1-2)Gal(b1-4)Glc
# Outline: as §1
# [5] = target: Fuc(a1-2)Gal(b1-4)GlcNAc(b1-2)Man
# Outline: as §1
# [6] = target: Fuc(a1-2)Gal(b1-4)[Fuc(a1-3)]GlcNAc(b1-2)Man(a1-3)[Fuc(a1-2)Gal(b1-4)[Fuc(a1-3)]GlcNAc(b1-2)Man(a1-6)]Man(b1-4)GlcNAc(b1-4)[Fuc(a1-6)]GlcNAc
# Outline: as §1
# [7] = target: Fuc(a1-2)Gal(b1-4)[Fuc(a1-3)]GlcNAc(b1-3)GalNAc
# Outline: as §1
# [8] = target: Fuc(a1-2)[Gal(a1-3)]Gal
# Outline: as §1
# [9] = target: Fuc(a1-2)[Gal(a1-3)]Gal(b1-4)GlcNAc(b1-2)Man(a1-3)[Fuc(a1-2)[Gal(a1-3)]Gal(b1-4)GlcNAc(b1-2)Man(a1-6)]Man(b1-4)GlcNAc(b1-4)[Fuc(a1-6)]GlcNAc
# Outline: as §1
# [10] = target: Fuc(a1-2)[Gal(a1-3)]Gal(b1-4)GlcNAc(b1-3)[Fuc(a1-2)[Gal(a1-3)]Gal(b1-4)GlcNAc(b1-6)]GalNAc
# Outline: as §1
# [11] = target: Fuc(a1-2)[GalNAc(a1-3)]Gal(b1-3)GalNAc(b1-3)Gal(a1-4)Gal(b1-4)Glc
# Outline: as §1
# [12] = target: Gal(a1-3)Gal(b1-3)GlcNAc(b1-2)Man(a1-3)[Gal(a1-3)Gal(b1-3)GlcNAc(b1-2)Man(a1-6)]Man(b1-4)GlcNAc(b1-4)GlcNAc
# Outline: as §1
# [13] = target: Gal(a1-4)Gal(b1-3)GlcNAc(b1-2)Man(a1-3)[Gal(a1-4)Gal(b1-3)GlcNAc(b1-2)Man(a1-6)]Man(b1-4)GlcNAc(b1-4)GlcNAc
# Outline: as §1
# [14] = target: Gal(b1-2)Gal
# Outline: as §1
# [15] = target: Gal(b1-3)Gal(b1-4)GlcNAc
# Outline: as §1
# [16] = target: Gal(b1-3)GalNAc
# Outline: as §1
# [17] = target: Gal(b1-3)GalNAc(b1-4)Gal(b1-4)Glc
# Outline: as §1
# [18] = target: Gal(b1-3)GlcNAc(b1-2)Man(a1-3)[Gal(b1-3)GlcNAc(b1-2)Man(a1-6)]Man(b1-4)GlcNAc(b1-4)GlcNAc
# Outline: as §1
# [19] = target: Gal(b1-3)GlcNAc(b1-3)GalNAc
# Outline: as §1
# [20] = target: Gal(b1-3)GlcNAc(b1-6)Gal(b1-4)GlcNAc
# Outline: as §1
# [21] = target: Gal(b1-3)GlcNAc6S
# Outline: as §1
# [22] = target: Gal(b1-3)[Fuc(a1-4)]GlcNAc
# Outline: as §1
# [23] = target: Gal(b1-3)[Neu5Ac(a2-6)]GalNAc
# Outline: as §1
# [24] = target: Gal(b1-4)Glc6S
# Outline: as §1
# [25] = target: Gal(b1-4)GlcNAc(b1-2)Man(a1-6)Man(b1-4)GlcNAc(b1-4)GlcNAc
# Outline: as §1
# [26] = target: Gal(b1-4)GlcNAc(b1-3)Gal(b1-4)GlcNAc(b1-2)Man(a1-3)[Gal(b1-4)GlcNAc(b1-3)Gal(b1-4)GlcNAc(b1-2)Man(a1-6)]Man(b1-4)GlcNAc(b1-4)[Fuc(a1-6)]GlcNAc
# Outline: as §1
# [27] = target: Gal(b1-4)GlcNAc(b1-3)Gal(b1-4)GlcNAc(b1-3)Gal(b1-4)GlcNAc(b1-3)Gal(b1-4)GlcNAc(b1-2)Man(a1-3)[Gal(b1-4)GlcNAc(b1-3)Gal(b1-4)GlcNAc(b1-3)Gal(b1-4)GlcNAc(b1-3)Gal(b1-4)GlcNAc(b1-2)Man(a1-6)]Man(b1-4)GlcNAc(b1-4)GlcNAc
# Outline: as §1
# [28] = target: Gal3S6S(b1-4)GlcNAc6S
# Outline: as §1
# [29] = target: Gal6S(b1-3)GlcNAc
# Outline: as §1
# [30] = target: Gal6S(b1-3)GlcNAc6S
# Outline: as §1
# [31] = target: Gal6S(b1-4)Glc6S
# Outline: as §1
# [32] = target: Gal6S(b1-4)GlcNAc6S
# Outline: as §1
# [33] = target: GalNAc(b1-4)GlcNAc(b1-2)Man(a1-3)[GalNAc(b1-4)GlcNAc(b1-2)Man(a1-6)]Man(b1-4)GlcNAc(b1-4)GlcNAc
# Outline: as §1
# [34] = target: GalNAc(b1-6)GalNAc
# Outline: as §1
binder,measurement,setting,value
"Epa1-NP-mutant-E227G (Candida glabrata), Q6VBJ0 (protein) MILNPALFLNKCVCIYTTLILLLLTNGGYATSSNDISLASKDPTTFPLGCSPDITTPKKGLSMELYSYDFRKKGSYPCWDAAYLDPNYPRTGYKSHRLLAKVDGVTGNINFYYHATKGCTPQLGHLPASYNYPKPLTMTNFTMLLYGYFRPKVTGFHTFTISADDLLFVNFGAGNAFDCCRRDSSADHFGNYQAYAIWGSKTAKDELTVHLDAGVYYPIRLFYNNRGYDGALSFTFKTESNENTVSDFSEYFFSLDDTEEGCPGLISYDSSCASVKTSKIIGIDYHTETPNENLVPITKTIYHLGIPCTGTTTTPLCGSGFYDPLANKCVTINTSSTSSVTKTTSHTTSKEVSFHSSISSQKTLIPKSIPSPYGPIKSQSIPTEMETSSEISSSEYAFSDVISTPSHSPYTKKHSSLNSSSYTSTVIHSLTSYSISQGIFSTSLSEQNITSKSSTDKFSTATSMSNNITQSSIIISQFSTNNENYTTTSMHTSSDKISTETLNNSISTTTSILFSNSSTILKNNTTIISSDKDTHYHPVNPTIVCSTNKTEIICASITQPSISNSNNHWSSSVLKFNSTTVRSTLPSSAGSNETSINVPFSSSTESNTSTSSTSTSNSKMVRSTLPSSAGSNETSISVPFSSSTESNTSTSSTSTSNSKMVRSTLPSSAGSNETSINVPFSSSTESNTSTSSTSTSNSKTVRSTPFSSAGIIMTSLSQRNNKSASSYASSNSKCYNTADSCRKVHSTPSYLLTSSYTSEGVDYDCSLVSTKLKINDTNCVNNKHTTKSCLKTSVTTTIPTLEIKTARKSSSNTIGLHSYPTSSPNKSISSAPIIGYISSFKTIKTASPSYQTSDLTTITTITSLNNPGSTAVENTHESNDKSRKTSSNDISSKHSVIKETKDAVESSNKSHQTNTLKCSSIIIASSSHNSYESLGGTTLTLTLSKVYSPQNNDTLPFLEISEVNPSRTVLPESSKMMQYLTSTEERNKTARNTIATNIVSISTFHFEGEGNAIRMGYTQLLLMLIGIIVMNIGT",glycan array binding signal (z-score),[1],-0.144
same,glycan array binding signal (z-score),[2],-0.113
same,glycan array binding signal (z-score),[3],-0.037
same,glycan array binding signal (z-score),[4],-0.104
same,glycan array binding signal (z-score),[5],-0.202
same,glycan array binding signal (z-score),[6],-0.014
same,glycan array binding signal (z-score),[7],0.012
same,glycan array binding signal (z-score),[8],-0.147
same,glycan array binding signal (z-score),[9],-0.133
same,glycan array binding signal (z-score),[10],-0.138
same,glycan array binding signal (z-score),[11],-0.175
same,glycan array binding signal (z-score),[12],0.258
same,glycan array binding signal (z-score),[13],-0.089
same,glycan array binding signal (z-score),[14],-0.17
same,glycan array binding signal (z-score),[15],1.84
same,glycan array binding signal (z-score),[16],1.39
same,glycan array binding signal (z-score),[17],4.13
same,glycan array binding signal (z-score),[18],1.06
same,glycan array binding signal (z-score),[19],-0.236
same,glycan array binding signal (z-score),[20],4.84
same,glycan array binding signal (z-score),[21],2.52
same,glycan array binding signal (z-score),[22],-0.184
same,glycan array binding signal (z-score),[23],1.35
same,glycan array binding signal (z-score),[24],7.04
same,glycan array binding signal (z-score),[25],-0.117
same,glycan array binding signal (z-score),[26],0.016
same,glycan array binding signal (z-score),[27],-0.21
same,glycan array binding signal (z-score),[28],0.516
same,glycan array binding signal (z-score),[29],0.07
same,glycan array binding signal (z-score),[30],3.58
same,glycan array binding signal (z-score),[31],13
same,glycan array binding signal (z-score),[32],12.7
same,glycan array binding signal (z-score),[33],-0.164
same,glycan array binding signal (z-score),[34],-0.146
